Results as given in PubChem BioAssay (Tox21).
Records with an inconclusive call do not appear. Calls of active or inactive are those of the source. Unless noted, calls come from the whole dose curve; as a rule, active = well fitted curve in the direction sought with a large enough effect in the repeat runs; inconclusive = weak or mixed curves; inactive = no such curve, though single readings can be large; an effect the other way counts as inactive or inconclusive.

Assays:
[1] = qHTS assay to identify small molecule antagonists of the glucocorticoid receptor (GR) signaling pathway - cell viability counter screen (AID 720693); note: nearly all actives have a fitted effect of over 55% in size
[2] = qHTS assay for identifying genotoxic compounds that show differential cytotoxicity against isogenic chicken DT40 cell lines with known DNA damage response pathways - wild type cell line (AID 743012); note: nearly all actives have a fitted effect of over 60% in size
In short: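 Wild type DT40, 300 cells/well, ~0.5 h settle at 37 C/5% CO2; compounds in DMSO added by pintool; 40 h at 37 C/5% CO2; CellTiter-Glo, 30 min RT; luminescence.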

[3] = qHTS assay for identifying genotoxic compounds that show differential cytotoxicity against isogenic chicken DT40 cell lines with known DNA damage response pathways - Rev3 mutant cell line (AID 743014); note: nearly all actives have a fitted effect of over 55% in size
[4] = qHTS assay for identifying genotoxic compounds that show differential cytotoxicity against isogenic chicken DT40 cell lines with known DNA damage response pathways - Rad54/Ku70 mutant cell line (AID 743015); note: nearly all actives have a fitted effect of over 60% in size
[5] = qHTS assay to identify small molecule antagonists of the androgen receptor (AR) signaling pathway - cell viability counter screen (AID 743033; note: nearly all actives have a fitted effect of over 45% in size)
[6] = qHTS assay to identify small molecule antagonists of the androgen receptor (AR) signaling pathway using the MDA cell line - cell viability counter screen (AID 743041; note: nearly all actives have a fitted effect of over 45% in size)
In short: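 MDA-kb2 AR-luc cells (MMTV-luciferase, AR/GR responsive) treated with compounds plus R1881 agonist for 16 h at 37C. CellTiter-Fluor added at 15.5 h; fluorescence read after 30 min in the same wells.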

[7] = qHTS assay to identify small molecule antagonists of the thyroid receptor (TR) signaling pathway - cell viability counter screen (AID 743064); note: nearly all actives have a fitted effect of over 50% in size
In short: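 Plate GH3.TRE-Luc cells; incubate 4 h at 37 °C; add compound, then T3 to 1 nM final; incubate 23.5 h; add CellTiter-Fluor; incubate 30 min at 37 °C, 5% CO2; read fluorescence.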

[8] = qHTS assay to identify small molecule antagonists of the thyroid receptor (TR) signaling pathway (AID 743065); note: series mostly up to about 70 µM; nearly all actives have a fitted effect of over 55% in size
In short: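 GH3.TRE-Luc rat pituitary cells (two TREs driving luciferase) were dosed with compound, then stimulated with 1 nM T3 (final) for 23.5 h at 37 C. ONE-Glo luminescence was the read-out, with CellTiter-Fluor fluorescence as the cytotoxicity counter-screen.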

[9] = system: thyroid hormone receptor (rat, GH3 cells); assay: qHTS assay to identify small molecule agonists of the thyroid receptor (TR) signaling pathway (AID 743066; calls by dose curve)
[10] = qHTS assay to identify small molecule antagonists of the estrogen receptor alpha (ER-alpha) signaling pathway - cell viability counter screen (AID 743074; calls by dose curve;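 note: HEK293 cells carrying ER-alpha-UAS-bla reporter stimulated with 17beta-estradiol; nearly all actives have a fitted effect of over 45% in size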)
[11] = qHTS assay to identify small molecule antagonists of the estrogen receptor alpha (ER-alpha) signaling pathway using the BG1 cell line - cell viability counter screen (AID 743081);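 note: compound given together with 17beta-estradiol as the ER stimulus; series mostly up to about 70 µM; nearly all actives have a fitted effect of over 45% in size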
[12] = molecular target: Aromatase (Homo sapiens) (UniProt P11511); assay: qHTS assay to identify aromatase inhibitors (AID 743083); note: series mostly up to about 70 µM; nearly all actives have a fitted effect of over 55% in size
[13] = molecular target: Estrogen receptor (Homo sapiens) (UniProt P03372); assay: qHTS assay to identify small molecule antagonists of the estrogen receptor alpha (ER-alpha) signaling pathway (AID 743069; active = well fitted curve in the direction sought with a large enough effect in the signal ratio in the repeat runs, not every such curve was filed as active; the % refers to the signal ratio)
In short: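 HEK293 ER-alpha-UAS-bla GripTite cells, held overnight in 2% charcoal-stripped FBS, 5,000 cells/well, preincubated 4 h, then compound plus 17beta-estradiol for 18 h at 37C. Beta-lactamase read by LiveBLAzer B/G FRET substrate, 2 h at room temperature.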

[14] = molecular target: Estrogen receptor (Homo sapiens) (UniProt P03372); assay: qHTS assay to identify small molecule agonists of the estrogen receptor alpha (ER-alpha) signaling pathway (AID 743075; calls by dose curve)
[15] = molecular target: Estrogen receptor (Homo sapiens) (UniProt P03372); assay: qHTS assay to identify small molecule agonists of the estrogen receptor alpha (ER-alpha) signaling pathway using the BG1 cell line (AID 743079); note: nearly all actives have a fitted effect of over 20% in size
[16] = qHTS assay to identify small molecule antagonists of the estrogen receptor alpha (ER-alpha) signaling pathway using the BG1 cell line (AID 743080; calls by dose curve;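 note: BG1 cells stimulated with 17beta-estradiol alongside compound; series mostly up to about 70 µM; nearly all actives have a fitted effect of over 25% in size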)
In short: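 BG1-Luc-4E2 cells (endogenous full-length ER-alpha, 4xERE luciferase) hormone-starved 5 days in charcoal-stripped FBS, plated 4,000/well for 24 h, then compound plus 17beta-estradiol for 21.5 h at 37 C; ONE-Glo luminescence read.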

Measured: Potency

Chain of Aromatase (Homo sapiens) (P11511 whole entry, looked up): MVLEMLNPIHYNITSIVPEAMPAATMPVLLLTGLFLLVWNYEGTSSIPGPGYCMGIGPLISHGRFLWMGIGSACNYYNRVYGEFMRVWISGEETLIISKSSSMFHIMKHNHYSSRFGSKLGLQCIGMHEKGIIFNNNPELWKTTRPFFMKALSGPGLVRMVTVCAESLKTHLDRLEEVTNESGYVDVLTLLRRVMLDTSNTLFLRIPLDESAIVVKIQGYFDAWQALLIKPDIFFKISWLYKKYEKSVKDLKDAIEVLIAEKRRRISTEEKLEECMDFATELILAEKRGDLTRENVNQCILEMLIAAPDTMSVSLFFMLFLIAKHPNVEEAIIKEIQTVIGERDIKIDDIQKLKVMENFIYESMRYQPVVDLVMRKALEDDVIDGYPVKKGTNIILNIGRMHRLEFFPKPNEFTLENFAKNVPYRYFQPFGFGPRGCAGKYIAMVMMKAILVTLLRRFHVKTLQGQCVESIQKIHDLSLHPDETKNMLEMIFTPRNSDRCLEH
Chain of Estrogen receptor (Homo sapiens) (P03372 whole entry, looked up): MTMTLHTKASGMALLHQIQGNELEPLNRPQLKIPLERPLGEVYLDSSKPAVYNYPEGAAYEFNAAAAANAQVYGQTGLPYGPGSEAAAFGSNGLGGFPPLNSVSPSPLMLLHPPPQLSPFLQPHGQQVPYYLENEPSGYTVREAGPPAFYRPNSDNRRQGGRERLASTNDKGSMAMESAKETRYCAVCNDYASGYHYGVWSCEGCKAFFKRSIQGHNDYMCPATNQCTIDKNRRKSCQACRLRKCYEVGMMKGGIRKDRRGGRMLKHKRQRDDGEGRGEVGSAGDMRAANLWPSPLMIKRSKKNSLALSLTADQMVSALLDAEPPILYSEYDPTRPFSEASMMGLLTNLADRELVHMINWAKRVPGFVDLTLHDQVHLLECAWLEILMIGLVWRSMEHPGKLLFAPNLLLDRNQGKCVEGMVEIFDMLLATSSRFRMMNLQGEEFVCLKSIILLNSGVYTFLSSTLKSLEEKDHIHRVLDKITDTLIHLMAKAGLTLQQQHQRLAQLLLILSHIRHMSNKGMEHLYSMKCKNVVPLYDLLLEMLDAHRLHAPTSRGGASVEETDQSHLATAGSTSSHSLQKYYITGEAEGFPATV

O=NN(CCCl)C(=O)NC1CCCCC1
not listed: [13] | [14] | [15] | [16]
inactive: all other assays above

CC(=O)C(C)O (centres undefined)
not listed: [8] | [9] | [13] | [14] | [15] | [16]
inactive: all other assays above

Cc1ccc(C(C)NC(=O)[C@@H](NC(=O)OC(C)C)C(C)C)cc1 (some centres undefined)
not listed: [13] | [14] | [15] | [16]
inactive: all other assays above

CC(C)=CCC[C@@](C)(O)[C@H]1CC=C(C)CC1
not listed: [13] | [14] | [15] | [16]
inactive: all other assays above

O=C1OCCO1
not listed: [7]
inactive: all other assays above

CC(O)CC(C)O (centres undefined)
not listed: [13] | [14] | [15] | [16]
inactive: all other assays above

CCCC(=O)OC/C=C(\C)CCC=C(C)C
not listed: [7] | [11] | [13]
inactive: all other assays above

CNCCS(=O)(=O)O
not listed: [13] | [14] | [15] | [16]
inactive: all other assays above

CC(C)CCOC(=O)c1ccccc1
not listed: [13] | [14] | [15] | [16]
inactive: all other assays above

N#Cc1cscn1
not listed: [10] | [13] | [14] | [15] | [16]
inactive: all other assays above

CCC(=O)CC
not listed: [13] | [14] | [15] | [16]
inactive: all other assays above

CC(C)OC(=O)CCC(=O)OC(C)C
not listed: [13] | [14] | [15] | [16]
inactive: all other assays above

CN(C)CCN(C)CCO
not listed: [8] | [9]
inactive: all other assays above
